CCT modulator – modulators of cytosolic chaperonin (CCT/TRiC) activity; activity change, % (no concentration beside the values), hits read low; actives 0.3% (n = 360,000); purified chaperonin ATPase assay, HTRF ADP detection, 30 min; in the data active means activity change below about -30%; further: on the % scale 0 is the no-effect control and ±100 the full control effect
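Enzyme 40 or 20 nM (batch-dependent) in Tris pH 7.4/KCl/MgCl2/DTT; cpd 76 uM single point; ATP 10 uM; 30 min 37 °C; Transcreener ADP HTRF detection, 30 min RT; ratio 665/615.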
uPA surface inh – inhibitors of cell surface uPA generation; cell surface uPA generation assay, qHTS; Potency, µM (top dose mostly 38.3 µM), for inactives: at the highest dose activity change, negative = inhibition, most hits filed as inhibitors; actives 0.31% (n = 330,000); AID 540303; active means well fitted inhibition curve with a large enough effect; inconclusive means small, poorly fitted or top-dose-only effect; inactive means no such curve, though single readings can be large or run the other way; tested in mouse RAW 264.7 cells; further: potency means the concentration at half of the fitted maximal effect; on the % scale 0 is the no-effect control and ±100 the full control effect; nearly all actives have a fitted effect of over 55% in size
Mm-Cpn inhibitor – blocks the Methanococcus maripaludis chaperonin Mm-Cpn | purified Mm-Cpn ATPase, ADP Transcreener TR-FRET | Potency, µM (titrated, usually from 76.9 µM), for inactives: at the highest dose activity, negative = inhibition, usual class: inhibitors | actives 0.031% (n = 330,000) | AID 504842; active means well fitted inhibition curve with a large enough effect; inconclusive means small, poorly fitted or top-dose-only effect; further: potency means the concentration at half of the fitted maximal effect; on the % scale 0 is the no-effect control and ±100 the full control effect; nearly all actives have a fitted effect of over 80% in size
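Eu-cryptate anti-ADP/ADP-d2 competition gives a ratio inversely related to ADP. Enzyme at 25 nM was pre-exposed to compound for 10 min, then given 10 uM ATP for 30 min, 37°C throughout.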
gsp antagonist – antagonists of gsp mutant (McCune-Albright syndrome). gsp-mutant cells, cAMP HTRF, 30 min. Potency, µM (highest dose often 76.9 µM), for the others: top-dose activity change, negative = inhibition, most hits filed as inhibitors. actives 0.4% (n = 340,000). AID 624288; calls by dose curve; cell line not stated here;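 further: intracellular cAMP measured with PDE inhibitor Ro 20-1724 present during compound exposure; potency means the concentration at half of the fitted maximal effect; on the % scale 0 is the no-effect control and ±100 the full control effect; nearly all actives have a fitted effect of over 65% in size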
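Cells, 2000/well, grown 16–24 h in DMEM 10% FBS with 0.5 mg/ml G418, then compounds plus […] (300 uM addition stock), 30 min at 37C. cAMP read by HTRF (cAMP-d2 and anti-cAMP antibody-K in lysis buffer) after 30 min RT.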
gsp agonist – gsp mutant agonism | AID 624287 | gsp mutant cells, cAMP HTRF, 30 min | actives 0.13% (n = 340,000) | Potency, µM (series often up to 76.9 µM), for inactives: at the top dose activation (cAMP increase), usual class: activators; active means well fitted activation curve with a large enough effect; inconclusive means small, poorly fitted or top-dose-only effect, or another doubt; inactive means no such curve, though single readings can be large or run the other way; cell line not stated here;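 further: phosphodiesterase inhibitor Ro 20-1724 added with compounds to block cAMP breakdown; potency means the concentration at half of the fitted maximal effect; nearly all actives have a fitted effect of over 60% in size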
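Cells in DMEM/10% FBS with G418 were pretreated with compounds in DMSO plus […] (300 uM stock) for 30 min at 37C. cAMP was measured by HTRF (cAMP-d2 plus anti-cAMP antibody-K) after 30 min at room temperature.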
TSHR antagonist – human thyrotropin receptor antagonism. TSHR-expressing cells, TSH-stimulated cAMP HTRF, 2 h; active compounds read low. activity change, negative = inhibition, % at 11.5 µM. actives 0.2% (n = 330,000);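 active means activity change below a set negative limit, meaning inhibition stronger than a set level, cut at about -70% in these data; inconclusive means activity change between two set negative limits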; further: on the % scale 0 is the no-effect control and ±100 the full control effect
Target sequence (P16473 whole entry, looked up): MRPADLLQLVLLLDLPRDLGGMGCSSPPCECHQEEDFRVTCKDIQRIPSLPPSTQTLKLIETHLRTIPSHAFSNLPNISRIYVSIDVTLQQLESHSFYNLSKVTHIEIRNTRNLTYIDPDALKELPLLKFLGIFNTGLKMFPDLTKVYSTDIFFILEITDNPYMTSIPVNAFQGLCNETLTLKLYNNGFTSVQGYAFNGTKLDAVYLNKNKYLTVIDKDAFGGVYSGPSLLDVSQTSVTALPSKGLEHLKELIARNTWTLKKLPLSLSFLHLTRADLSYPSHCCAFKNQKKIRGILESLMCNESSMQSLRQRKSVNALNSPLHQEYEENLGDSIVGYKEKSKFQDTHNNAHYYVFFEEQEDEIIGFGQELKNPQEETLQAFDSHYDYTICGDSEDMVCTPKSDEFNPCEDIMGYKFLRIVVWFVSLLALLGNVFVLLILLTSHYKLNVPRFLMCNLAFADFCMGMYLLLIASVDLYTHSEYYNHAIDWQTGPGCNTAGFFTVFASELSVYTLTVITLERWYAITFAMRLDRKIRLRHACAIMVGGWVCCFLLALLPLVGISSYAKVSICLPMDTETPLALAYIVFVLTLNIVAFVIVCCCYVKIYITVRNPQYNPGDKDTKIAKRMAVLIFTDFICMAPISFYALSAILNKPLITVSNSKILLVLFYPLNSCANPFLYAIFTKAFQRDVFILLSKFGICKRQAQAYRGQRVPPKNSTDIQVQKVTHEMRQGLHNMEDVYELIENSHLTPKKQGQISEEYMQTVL
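Cell-based HTRF cAMP assay; TSHR cells + compound, TSH EC80 (4nM final), 2 h, 37 deg C. Lysis with anti-cAMP cryptate and cAMP-d2, 30 min RT, read 665/620 nm.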
Starred values were filed as active, the others as inactive; u = inconclusive; x = no result given; [ ] = another dose, or the depositor's remark. Most compounds without a hit are left out; they make up all but 1.2% or so of the library.

SMILES	CCT modulator	uPA surface inh	Mm-Cpn inhibitor	gsp antagonist	gsp agonist	TSHR antagonist
COc1ccc(C(=O)Nc2ccc3ccccc3n2)c(OC)c1OC	-2	2.8µM*	-7%	-12%	-16%	-10
CCn1c(COc2cccc(C)c2)nnc1SCC(=O)Nc1cccc(C(=O)OC)c1	-2	5%	0%	28µM*	-2%	-13
COc1ccc(-c2c(-c3ccccc3OC)sc3ccccc23)cc1C=O	-4	1%	u	-17%	20%	-20
Cc1nc(NC(=O)c2ccccc2)sc1Cc1ccc2c(c1)OCO2	-2	-13%	-4%	u	26%	-25
COc1ccccc1N1CC(C(=O)OC(C)C(=O)N2CCCc3ccccc32)CC1=O (centres undefined)	-60*	0%	-3%	-19%	5%	-7
CCOc1ccc(N(CC(=O)Nc2cc(C)cc(C)c2)S(C)(=O)=O)cc1	-2	3%	-2%	-6%	11%	-73*
CC1(C)Oc2cc(N)c([N+](=O)[O-])cc2O1	-1	-1%	0%	3%	4%	-16
Cc1ccc(C(=O)N2N=C3c4ccccc4S(=O)(=O)N3[C@H]2N(C)C)cc1	-1	3%	3%	-9%	u	-6
Nc1nc(SCC(=O)C23CC4CC(CC(C4)C2)C3)n[nH]1	0	2%	0%	-14%	-31%	-76*
Cc1ccc(-c2nc3cc(NC(=O)C(C)C)ccc3o2)cc1	-2	-3%	0%	-7%[15.4 µM]	21%	1
C[C@@H]1CN([C@@H](C)CO)C(=O)CCCn2cc(nn2)CO[C@H]1CN(C)S(=O)(=O)c1ccccc1C#N	-53*	x	x	x	u	x
C=CCSc1nnc2c(n1)OC(c1cccnc1)Nc1ccccc1-2 (centres undefined)	0	1%	-2%	-5%	0%	7
CCOC(=O)c1sc(N)c(C#N)c1CSc1nnc(C2CC2)n1N	-39*	6%	1%	5%	12%	1
NNC(=O)c1sc2nc(N3CCOCC3)c3c(c2c1N)CCCC3	-1	-17%	-1%	-18%	4%	-7
CCOC(=O)/C(N=Nc1c(C)n(C)n(-c2ccccc2)c1=O)=C(\C)O	-2	9%	1%	-8%	4%	1
Cc1cc2nc3ccc(N(C)C)cc3nc2cc1N	-40*	u	x	-18%	30%	x
Cc1cc(=O)[nH]c(-n2ncc(C#N)c2N)n1	0	4%	1%	-8%	-2%[15.4 µM]	3
COc1ccccc1NCCC(=O)O	0	0%	-1%	2%	0%	-4
CCc1nc2c(OCc3ccc(F)c(F)c3)cccn2c1N(C)C(=O)C(C)C	-1	x	x	x	x	x
C(=Cc1c[nH]c2ccccc12)c1ccc2ccccc2n1	-1	-11%	x	-15%	17%	x
O=C(c1ccc(S(=O)(=O)Nc2cccc(C(F)(F)F)c2)cc1)N1CCC1	0	-9%	-2%	-6%	10µM*	23
CCCCC1CCC(C(=O)NC2CCS(=O)(=O)C2)CC1 (centres undefined)	-46*	-6%	1%	-9%	11%	-13
O=C(NC1CCCCC1)c1cc(-c2ccc(O)cc2)on1	-4	-2%	2%	11%	-31%	-3
O=C(Nc1ccc2[nH]ccc2c1)c1ccc(F)cc1	-3	0.89µM*	1%	0%	16%	6
Cn1c(SCc2ccccc2)nc(N)c(N=O)c1=O	-1	3.5µM*	x	-12%	-5%	x
SMILES	CCT modulator	uPA surface inh	Mm-Cpn inhibitor	gsp antagonist	gsp agonist	TSHR antagonist
CCN(CC)C1CCN(C(=O)c2ccc3nc(Cc4ccc(OC)cc4)oc3c2)C1 (centres undefined)	-68*	-14%	0%	3%	2%	0
Cc1ccnc(NS(=O)(=O)c2ccc(NC(=O)C3CC=CCC3C(=O)O)cc2)n1 (centres undefined)	-1	4%	0%	-9%	21%[15.4 µM]	-6
O=S1(=O)c2ccc(Br)cc2N2CC[C@H](C2)N1Cc1ccc(Cl)cc1	-1	3.2µM*	x	2%	x	x
O=C(Nc1nc2ccccc2s1)c1ccc(OCC2CCCO2)cc1 (centres undefined)	2	-7%	-9%	32µM*	12%	-23
CSCCC(NC(=O)/C(=C/c1ccco1)NC(=O)c1ccco1)C(=O)O (centres undefined)	-38*	4%	x	-1%	-12%[15.4 µM]	x
CC(=O)c1c(C)oc2ccc(NS(=O)(=O)c3ccc(F)cc3C)cc12	1	-14%	-3%	25µM*	12%[15.4 µM]	-15
COC(=O)c1ccc(CSc2nnc(NC(=O)c3cc4c(s3)CCCC4)s2)cc1	-9	10%	-12%	-3%	22%	-6
Cn1c(-c2ccccc2)c(/C=N/NC(=O)c2ccc(O)cc2)c2ccccc21	-1	3.5µM*	-6%	u	11%	-4
Oc1ccc(N2CCN(c3ncnc4sc(-c5ccccc5)cc34)CC2)cc1	0	3%	-2%	-32%	2%[15.4 µM]	-16
COC(=O)c1ccccc1S(=O)(=O)Oc1ccc(-c2ccc(C(=O)O)cc2)cc1	3	3%	3%	28µM*	2%[15.4 µM]	-8
COc1cccc(NC(=O)c2ccc(S(=O)(=O)N3CCCC3)cc2)c1	0	-3%	4%	6%	-8%[15.4 µM]	-14
CCSc1nsc(NC(=O)Nc2ccccc2F)n1	-8	1%	-2%	u	2%[15.4 µM]	-20
O=C(C[C@H]1C[C@H](C(=O)N2CCCCC2)[C@@]2(CCc3ccccc3)c3[nH]c4cc(-c5ccco5)ccc4c3CCN2C1=O)NCCC1=CCCCC1	-89*	2%	-2%	-6%	x	8
Cn1ncc(Cl)c(Oc2ccc(C(C)(C)C)cc2)c1=O	-1	0%	1%	-5%	13%	2
CCN1CCN(c2ccc(S(=O)(=O)N3CCCCC3)cc2NC(=O)COc2ccccc2)CC1	-3	-6%	0%	-3%	-5%[15.4 µM]	5
CCC(=O)NC(c1cccs1)c1cc(Cl)c2cccnc2c1O (centres undefined)	-2	7.1µM*	2%	-5%	16%	-9
O=C(Nc1ccc(NC(=O)c2cccs2)c(Cl)c1)c1ccco1	-1	2%	3%	-12%	-50%	-1
COC(=O)c1ccc(Nc2cc(C)nc3ccc(C)cc23)cc1	-39*	-8%	1%	-6%	-3%[15.4 µM]	-4
CCCCNS(=O)(=O)/C=C/c1ccccc1	-3	4%	0%	8%	-71%	2
CCN(CC)c1ccc(/C=N/Nc2nc3ccccc3[nH]2)c(O)c1	-31*	0%	-3%	1%	-11%	13
CN1CCN(NC(=O)c2cccc3ccccc23)CC1	-2	8%	1%	2%	-12%[15.4 µM]	9

Bioassay records deposited in PubChem BioAssay by National Center for Advancing Translational Sciences (NCATS).
